Screens: PubChem BioAssay, several laboratories
Rows were chosen to be rich in hits. Some 3.9% of all compounds tested hit in one or more screens of this group.
Autofluor counter: flagged as autofluorescent in microsphere protease counterscreen; compound autofluorescence counterscreen, microsphere flow cytometry; stronger effect = higher value; hit rate 3.1% among 360,000; AID 624483; fluorescence intensity (concentration not given with the values); in the data active = fluorescence intensity above about 16000; inconclusive = no clear call, values can overlap the other calls
Anthrax LF inh2: inhibitors of Bacillus anthracis lethal factor protease | inhibition, % at 10 µM | P15917 | hit rate 0.12% among 360,000 | multiplex microsphere protease cleavage assay, LF; also: plate controls were buffer without enzyme for full effect and enzyme alone for no effect
Target sequence (P15917 whole entry, looked up): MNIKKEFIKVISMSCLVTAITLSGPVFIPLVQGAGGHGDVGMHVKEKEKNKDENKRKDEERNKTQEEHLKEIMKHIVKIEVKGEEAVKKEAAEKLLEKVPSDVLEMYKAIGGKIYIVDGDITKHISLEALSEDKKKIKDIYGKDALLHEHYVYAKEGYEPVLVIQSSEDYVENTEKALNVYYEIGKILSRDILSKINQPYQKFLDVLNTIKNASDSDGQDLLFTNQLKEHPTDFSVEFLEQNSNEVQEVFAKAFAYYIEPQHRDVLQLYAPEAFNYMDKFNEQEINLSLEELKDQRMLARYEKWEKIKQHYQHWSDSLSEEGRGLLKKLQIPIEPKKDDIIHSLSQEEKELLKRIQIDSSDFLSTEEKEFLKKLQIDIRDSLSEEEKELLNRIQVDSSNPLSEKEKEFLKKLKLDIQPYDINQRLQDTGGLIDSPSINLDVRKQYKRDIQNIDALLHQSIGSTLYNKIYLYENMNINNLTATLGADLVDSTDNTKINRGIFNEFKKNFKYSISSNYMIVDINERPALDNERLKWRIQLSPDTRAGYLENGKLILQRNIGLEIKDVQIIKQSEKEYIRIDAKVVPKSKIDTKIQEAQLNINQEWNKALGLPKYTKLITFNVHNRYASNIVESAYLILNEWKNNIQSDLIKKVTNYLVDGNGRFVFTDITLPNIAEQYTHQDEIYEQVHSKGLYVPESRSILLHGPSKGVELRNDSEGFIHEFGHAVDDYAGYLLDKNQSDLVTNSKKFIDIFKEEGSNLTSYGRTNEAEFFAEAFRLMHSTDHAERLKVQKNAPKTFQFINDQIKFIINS
BoNT-F LC inh: blocks Botulinum neurotoxin F light chain protease | inhibition, % at 10 µM | Multiplex microsphere protease cleavage assay, flow cytometry | hit rate 0.22% among 360,000; in the data active = inhibition above about 35%, passing the limit was not always enough; inconclusive = no clear call, values can overlap the other calls; also: plate controls were buffer without enzyme for full effect and enzyme alone for no effect
CCHFV vOTU inh: CCHFV vOTU protease inhibition; Pep-AMC fluorescence; inhibition, % at 11.5 µM; hit rate 0.55% among 370,000; AID 651958; in the data active = inhibition above about 30%; also: 0% = vehicle wells with enzyme and 100% = no enzyme wells
SARS 3CLpro inh: SARS-CoV 3CLpro protease inhibition. AID 1706. hit rate 0.14% among 290,000. inhibition, % at 6 µM. P0C6X7. recombinant SARS-CoV 3CLpro, quenched FRET peptide cleavage; in the data active = inhibition above about 12%
BoNT-A LC inh2: BoNT A light chain protease inhibition. multiplex microsphere protease substrate cleavage, flow cytometry. inhibition, % at 10 µM. hit rate 0.17% among 360,000; also: plate controls were buffer without enzyme for full effect and enzyme alone for no effect
The depositor's hits bear a star; ? = inconclusive; . = no result given. Rule as the data show it, unless noted: active = inhibition above about 30%; inconclusive = no clear call, values can overlap the other calls; inactive = below that.

SMILES	Autofluor counter	Anthrax LF inh2	BoNT-F LC inh	CCHFV vOTU inh	SARS 3CLpro inh	BoNT-A LC inh2
CC1Cc2ccccc2N1C(=O)CSc1nnc(-c2ccc(S(=O)(=O)N3CCCC3)cc2)o1 (centres undefined)	20428*	-1	-4	-7	2	?
O=C(CSc1ccc2nnc(-c3cccc(F)c3)n2n1)NCC1CCCO1 (centres undefined)	22186*	-7	3	-4	1	2
CC(C)(C)c1nnc(N/N=C/c2ccc(Br)cc2)n(N)c1=O	2125	-3	-4	24	-1	0
COc1ccc(Cn2cc(COC(=O)N3CCCC3)nn2)cc1	.	.	.	-3	.	.
O=C(Nc1ccc(OCC(F)(F)C(F)F)cc1)c1ccncc1	4281	-3	-2	10	0	-1
O=C1c2ccccc2C(=O)N1CCCCN(C(=O)c1cccc([N+](=O)[O-])c1)c1ccc(Cl)cc1	20654*	0	-6	13	2	-3
CCOC(=O)C1=C(c2ccccc2)N=c2s/c(=C\c3ccc(O)cc3)c(=O)n2C1c1cccs1 (centres undefined)	10458	21	5	12	5	15
CSCCCNC(=O)C1CCN(S(=O)(=O)c2ccc3[nH]c(=O)oc3c2)CC1	.	.	.	-1	.	.
O=C(NCc1ccccc1)c1noc2c1CCCCC2	16329*	-2	-2	2	0	-1
CC(=O)c1cc(-c2ccc(Cl)c(C(F)(F)F)c2)c(=O)n2c1CCC2	.	.	.	0	.	.
Cc1c(NCc2ccccc2O)c(=O)n(-c2ccccc2)n1C	4374	-6	-3	4	2	-1
CCCOc1ccc(C2C(=O)N(C3CCCCCC3)CC(=O)N2Cc2ccco2)cc1OC (centres undefined)	22488*	1	0	-4	-7	0
COc1ccc(Br)cc1CNCCSc1nnnn1C	22723*	-1	-8	-2	3	0
O=C(OCn1ncc(Cl)c(Cl)c1=O)c1cccc(C(F)(F)F)c1	22357*	-2	1	.	-1	1
CCOC(=O)c1cc(CC)sc1NC(=O)c1ccc(N2CCOCC2)c([N+](=O)[O-])c1	19127*	0	3	.	2	3
Cc1ccccc1Cn1cc(CN2[C@@H](Cc3ccccc3)COc3cc(Br)ccc3S2(=O)=O)nn1	.	.	.	-1	.	.
CCN1/C(=C/c2ccc3cc(C)ccc3[n+]2CC)Sc2ccc3sccc3c21	3616	-71	-101	.	.	49*
COC(=O)[C@]12C[C@H](CC(=O)N3CCCC3)C(=O)N(Cc3ccco3)C1=C[C@H](COCc1ccccc1)O[C@@H]2C	.	.	.	-6	.	.
CCCCCC(=O)N/N=C/c1cccs1	22461*	-2	1	-6	2	0
COc1cnc(-c2ccccn2)nc1Oc1ccc(Cl)c2ccccc12	17538*	-2	-8	0	2	-4
Cc1nn(-c2ccccc2)c(OC(=O)c2cccs2)c1S(=O)(=O)c1ccccc1	2311	-1	-4	2	1	0
c1ccc(-n2c(SCc3cccc4ccccc34)nnc2-c2ccccn2)cc1	.	.	.	-2	.	.
CCCCCC(=O)NC1CCCCN(Cc2ccc(C)cc2)C1=O (centres undefined)	.	.	.	2	.	.
CC(=O)c1cc(-c2ccccc2-c2ccccc2)c(=O)n2c1CCC2	.	.	.	5	.	.
CCCCCCc1cc2cc(-c3nnc(-c4ccccc4OC)o3)c(=O)oc2cc1O	22218*	4	0	0	2	?
SMILES	Autofluor counter	Anthrax LF inh2	BoNT-F LC inh	CCHFV vOTU inh	SARS 3CLpro inh	BoNT-A LC inh2
CCOc1cc2[nH]c(=S)n(CCCC(=O)N3CCC4(CC3)OCCO4)c(=O)c2cc1OCC	22729*	1	0	-2	-3	-1
COc1cc(C(=S)N2CCCC2)ccc1O	20063*	0	2	-10	2	2
C=CCOC(=O)C1=C(C)N=C2SCCC(=O)N2C1c1ccc(OC(=O)c2ccco2)cc1 (centres undefined)	23769*	-1	-7	11	-2	-1
CCOC(=O)C(Sc1nnc(-c2ccncc2)o1)C(C)=O (centres undefined)	16214*	-2	-4	0	-1	0
CN(C)CCNC(=O)c1ccccc1	20030*	-18	4	-2	-1	2
CC(Oc1ccc(Cl)cc1Cl)c1ccnc(N)n1 (centres undefined)	4565	-7	-3	20	4	0
CCOC(=O)Cn1c(CN(Cc2ccccc2)Cc2ccccc2)nc2c1c(=O)n(C)c(=O)n2C	20766*	-9	4	10	1	3
CCCc1cc(=O)n2[nH]c(C)cc2n1	24507*	0	-5	-2	-2	-3
Cc1cc(C)cc(C(=O)OCCCN(C)C2CN(Cc3cn(Cc4cccc(F)c4)nn3)S(=O)(=O)C2)c1 (centres undefined)	.	.	.	18	.	.
Cc1ccc(/C=N\Nc2cn[nH]c(=O)c2Cl)cc1	23558*	-1	-5	3	-1	1
CCCC(=O)c1c(O)[nH]c(=O)[nH]c1=O	22341*	2	-2	-4	-6	-1
C=CCOc1c(CNc2ccc(C(=O)O)cc2)cccc1OCC	19846*	0	9	-2	3	?
COc1cccc(/C=N/N2CCN(c3ccccc3OC)CC2)c1	24263*	-5	-5	-5	-3	-4
CC(NC(=O)CN1CCN(c2ncccn2)CC1)c1ccc(F)cc1 (centres undefined)	3424	-1	-8	3	1	0
O=[N+]([O-])c1ccc2c(c1)CO[C@]21O[C@H](CCO)C[C@H](O)[C@H]1O	.	.	.	-1	.	.
Cc1ccccc1-c1ccc2c(c1)[C@@H]1C[C@H]3[C@@H](CN1CC2)[C@H](C)OC(c1ccccc1)N3C (some centres undefined)	.	.	.	18	.	.
Cc1ccc(-c2nnn(CC(=O)N(c3cccc(O)c3)C(C(=O)NC(C)(C)C)c3cccs3)n2)o1 (centres undefined)	16505*	-2	0	.	0	0
O=C(Nc1cccc2[nH]ncc12)c1ccc(F)cc1	22322*	-5	2	-3	1	?
COc1cccc2cc(-c3nnc(SCC(=O)NCc4ccccc4)n3C)oc12	22828*	2	6	-6	-2	?
O=C(O)c1ccccc1S(=O)CCO (centres undefined)	22978*	2	2	2	-1	0
C=CCN1[C@H](C#N)[C@@H](c2ccc(Br)cc2)[C@H]1CO	.	.	.	-8	.	.
Cc1cc(C(=O)Nc2ccc3c(c2)OCO3)cs1	10759	1	-12	.	-2	0
COC(=O)[C@]12C[C@H](CC(=O)NCc3cccc4ccccc34)C(=O)N(CCC3=CCCCC3)C1=C[C@H](C(C)C)O[C@@H]2C1CC1	.	.	.	5	.	.
COc1ccc2[nH]c(=O)c(CN(CCc3ccccc3)Cc3nnnn3CC3CCCO3)cc2c1 (centres undefined)	7313	-1	6	-14	-2	2
CCOCCCn1c(SCC(=O)NCc2ccco2)nc2c(sc3ccccc32)c1=O	9584	-11	6	1	4	0
O=C(NCSC1=NCCS1)c1ccccc1	24719*	1	-6	5	2	-4
c1cncc(-c2nn3c(Cn4nnc5ccccc54)nnc3s2)c1	16144*	0	3	-1	-1	1
CCCCC(=O)NC(NC(=S)N1CCOCC1)C(Cl)(Cl)Cl (centres undefined)	23068*	-2	2	2	-1	?
Cc1noc(C)c1C(=O)OCC(=O)Nc1ccc(C(N)=O)cc1	4329	-1	-12	-9	2	0
